Here are results for one sequence from publication PMC7862700, “An all-to-all approach to the identification of sequence-specific readers for epigenetic DNA modifications on cytosine”.

Common to all, as to assay: DAPPL (digital affinity profiling via proximity ligation, sequencing); 10 mM Tris-HCl pH 7.5, 50 mM NaCl, 1 mM DTT, 4% glycerol, room temperature, 30 min; GST-TFs on glutathione beads, 16-mer random dsDNA library, 0.1% formaldehyde crosslink after washing; high values mean tight binding
In one assay the target is T1, FEV (Homo sapiens, UniProt Q99581 1-238).
T1 sequence: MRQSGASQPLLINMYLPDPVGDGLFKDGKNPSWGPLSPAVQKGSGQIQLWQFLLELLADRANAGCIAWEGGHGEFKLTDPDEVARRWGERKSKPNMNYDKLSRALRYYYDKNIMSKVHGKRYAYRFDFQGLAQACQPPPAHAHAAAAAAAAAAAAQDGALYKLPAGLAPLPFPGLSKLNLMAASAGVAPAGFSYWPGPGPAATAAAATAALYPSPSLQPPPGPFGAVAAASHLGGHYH
The settings on record: protein: recombinant; tags: N-terminal GST; dsDNA, one strand shown. In short, it runs like this:
(§1)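 Binding signal is given per hexamer as its read frequency for a factor divided by its frequency in the tag-only sample. GST-fused human transcription factors were expressed in yeast, captured on glutathione beads, barcoded with DNA and pooled with that sample, then incubated with 200 nmole of a 16-mer random double-stranded DNA library in Tris/NaCl/DTT/glycerol buffer for 30 min at room temperature. The pools were then washed, crosslinked, proximity-ligated, amplified by PCR and sequenced on an Illumina NextSeq500.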

For another assay, the target named is ETV5 (Homo sapiens, UniProt P41161 1-510). The settings on record: protein: recombinant; tags: N-terminal GST; dsDNA, one strand shown. In short, it runs like this:
as §1

The target of a further assay is HSF1 (Homo sapiens, UniProt Q00613 1-529). To be noted: protein: recombinant; tags: N-terminal GST; chain copies: 3; dsDNA, one strand shown. In short, it runs like this: as §1
HSF1, sequence (Q00613 whole entry): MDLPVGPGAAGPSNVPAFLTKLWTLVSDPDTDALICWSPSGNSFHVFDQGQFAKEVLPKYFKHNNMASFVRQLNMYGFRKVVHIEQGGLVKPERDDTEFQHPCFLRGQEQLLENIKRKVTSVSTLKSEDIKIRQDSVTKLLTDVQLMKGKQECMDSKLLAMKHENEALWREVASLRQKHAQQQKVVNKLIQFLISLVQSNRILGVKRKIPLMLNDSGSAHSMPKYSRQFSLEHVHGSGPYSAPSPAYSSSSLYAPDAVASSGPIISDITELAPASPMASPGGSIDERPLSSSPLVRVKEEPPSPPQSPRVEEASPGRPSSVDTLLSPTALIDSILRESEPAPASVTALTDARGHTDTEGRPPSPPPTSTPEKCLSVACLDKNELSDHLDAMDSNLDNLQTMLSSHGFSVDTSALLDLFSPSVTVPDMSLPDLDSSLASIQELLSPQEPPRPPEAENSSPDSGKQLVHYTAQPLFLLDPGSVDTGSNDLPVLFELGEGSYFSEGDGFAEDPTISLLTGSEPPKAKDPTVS
In the next assay the target is T2, SPIC (Homo sapiens, UniProt Q8N5J4 1-248).
T2 sequence: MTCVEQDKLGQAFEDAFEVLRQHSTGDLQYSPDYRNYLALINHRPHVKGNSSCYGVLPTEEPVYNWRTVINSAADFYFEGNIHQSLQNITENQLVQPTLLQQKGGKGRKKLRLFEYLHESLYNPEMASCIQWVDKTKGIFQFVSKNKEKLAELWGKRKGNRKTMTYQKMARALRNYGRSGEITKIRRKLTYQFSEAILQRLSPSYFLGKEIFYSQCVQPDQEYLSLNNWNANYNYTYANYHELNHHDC
To be noted: protein: recombinant; tags: N-terminal GST; dsDNA, one strand shown. In short, it runs like this:
as §1

The next assay concerns the target ELF4 (Homo sapiens, UniProt Q99607 1-663). The settings on record: protein: recombinant; tags: N-terminal GST; dsDNA, one strand shown. In short, it runs like this:
as §1

Another assay deals with T3, ELK4 (Homo sapiens, UniProt P28324-2 1-405).
T3 sequence: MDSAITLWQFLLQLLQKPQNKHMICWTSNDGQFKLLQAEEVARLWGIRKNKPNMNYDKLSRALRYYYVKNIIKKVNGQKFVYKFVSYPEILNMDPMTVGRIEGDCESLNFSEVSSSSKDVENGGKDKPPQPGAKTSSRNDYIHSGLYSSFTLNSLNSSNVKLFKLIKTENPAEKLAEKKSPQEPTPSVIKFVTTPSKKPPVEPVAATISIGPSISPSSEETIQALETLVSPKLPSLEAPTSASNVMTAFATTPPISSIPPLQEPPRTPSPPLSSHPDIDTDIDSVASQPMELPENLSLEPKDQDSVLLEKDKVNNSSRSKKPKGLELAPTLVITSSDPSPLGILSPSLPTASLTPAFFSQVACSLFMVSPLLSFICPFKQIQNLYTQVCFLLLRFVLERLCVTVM
The settings on record: protein: recombinant; tags: N-terminal GST; dsDNA, one strand shown. The method, boiled down: as §1

The next assay addresses T4, ETV2 (Homo sapiens, UniProt O00321 1-342).
T4 sequence: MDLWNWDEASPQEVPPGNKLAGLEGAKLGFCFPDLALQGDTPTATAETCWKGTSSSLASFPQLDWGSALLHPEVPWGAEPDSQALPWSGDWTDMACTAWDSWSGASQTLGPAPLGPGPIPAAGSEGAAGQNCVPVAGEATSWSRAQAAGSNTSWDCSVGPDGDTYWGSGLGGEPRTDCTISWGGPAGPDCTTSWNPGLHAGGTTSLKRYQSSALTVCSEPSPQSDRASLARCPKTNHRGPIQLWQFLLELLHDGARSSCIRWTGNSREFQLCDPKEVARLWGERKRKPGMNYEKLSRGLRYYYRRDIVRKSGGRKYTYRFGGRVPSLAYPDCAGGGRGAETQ
To be noted: protein: recombinant; tags: N-terminal GST; dsDNA, one strand shown. In short, it runs like this:
as §1

The next assay has as its target T5, ELF3 (Homo sapiens, UniProt P78545 1-371).
T5 sequence: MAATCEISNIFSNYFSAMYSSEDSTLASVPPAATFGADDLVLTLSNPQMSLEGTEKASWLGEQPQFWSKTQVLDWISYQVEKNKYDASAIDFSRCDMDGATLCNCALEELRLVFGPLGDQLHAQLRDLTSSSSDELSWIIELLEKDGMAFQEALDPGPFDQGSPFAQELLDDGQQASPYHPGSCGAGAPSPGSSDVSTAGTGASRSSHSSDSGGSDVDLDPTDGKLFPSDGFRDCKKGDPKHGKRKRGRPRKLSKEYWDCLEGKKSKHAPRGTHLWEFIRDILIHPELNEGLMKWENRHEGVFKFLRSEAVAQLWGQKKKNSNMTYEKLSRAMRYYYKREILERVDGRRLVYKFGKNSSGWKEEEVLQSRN
The settings on record: protein: recombinant; tags: N-terminal GST; dsDNA, one strand shown. The method, boiled down:
as §1

In another assay the target is CRX (Homo sapiens, UniProt O43186 1-299). The settings on record: protein: recombinant; tags: N-terminal GST; dsDNA, one strand shown. In short, it runs like this:
as §1

The next assay concerns the target ETV1 (Homo sapiens, UniProt P50549 1-477). To be noted: protein: recombinant; tags: N-terminal GST; dsDNA, one strand shown. In short, it runs like this:
as §1

For the next assay, the target named is T6, ERF (Homo sapiens, UniProt P50548 1-548).
T6 sequence: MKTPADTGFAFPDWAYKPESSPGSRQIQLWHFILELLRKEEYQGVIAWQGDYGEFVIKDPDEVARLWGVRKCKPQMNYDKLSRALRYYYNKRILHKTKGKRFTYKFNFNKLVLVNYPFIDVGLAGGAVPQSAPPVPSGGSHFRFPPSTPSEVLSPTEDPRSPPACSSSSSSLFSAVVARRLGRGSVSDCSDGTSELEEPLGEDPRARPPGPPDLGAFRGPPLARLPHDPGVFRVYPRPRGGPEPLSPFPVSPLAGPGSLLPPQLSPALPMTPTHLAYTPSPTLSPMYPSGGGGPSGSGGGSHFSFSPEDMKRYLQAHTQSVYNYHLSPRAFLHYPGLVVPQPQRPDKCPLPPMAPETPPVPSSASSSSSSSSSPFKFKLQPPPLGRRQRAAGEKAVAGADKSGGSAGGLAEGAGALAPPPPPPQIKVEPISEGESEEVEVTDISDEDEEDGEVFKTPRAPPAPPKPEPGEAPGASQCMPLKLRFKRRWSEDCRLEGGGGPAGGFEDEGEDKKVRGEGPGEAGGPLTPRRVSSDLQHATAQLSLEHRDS
To be noted: protein: recombinant; tags: N-terminal GST; dsDNA, one strand shown. In short, it runs like this: as §1

For a further assay, the target named is T7, ETV3L (Homo sapiens, UniProt Q6ZN32 1-361).
T7 sequence: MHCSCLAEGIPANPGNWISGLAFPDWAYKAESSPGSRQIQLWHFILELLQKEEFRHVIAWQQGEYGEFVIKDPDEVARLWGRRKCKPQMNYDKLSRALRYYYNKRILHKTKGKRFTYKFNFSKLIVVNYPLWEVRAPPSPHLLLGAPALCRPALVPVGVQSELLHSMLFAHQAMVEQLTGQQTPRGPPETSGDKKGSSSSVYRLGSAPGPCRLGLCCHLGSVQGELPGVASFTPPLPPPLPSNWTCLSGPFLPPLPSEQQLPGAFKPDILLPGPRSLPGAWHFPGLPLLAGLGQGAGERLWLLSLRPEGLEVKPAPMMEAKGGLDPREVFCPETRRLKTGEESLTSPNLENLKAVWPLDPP
To be noted: protein: recombinant; tags: N-terminal GST; dsDNA, one strand shown. The method, boiled down: as §1

Another assay has as its target T8, ETS2 (Homo sapiens, UniProt P15036 1-469).
T8 sequence: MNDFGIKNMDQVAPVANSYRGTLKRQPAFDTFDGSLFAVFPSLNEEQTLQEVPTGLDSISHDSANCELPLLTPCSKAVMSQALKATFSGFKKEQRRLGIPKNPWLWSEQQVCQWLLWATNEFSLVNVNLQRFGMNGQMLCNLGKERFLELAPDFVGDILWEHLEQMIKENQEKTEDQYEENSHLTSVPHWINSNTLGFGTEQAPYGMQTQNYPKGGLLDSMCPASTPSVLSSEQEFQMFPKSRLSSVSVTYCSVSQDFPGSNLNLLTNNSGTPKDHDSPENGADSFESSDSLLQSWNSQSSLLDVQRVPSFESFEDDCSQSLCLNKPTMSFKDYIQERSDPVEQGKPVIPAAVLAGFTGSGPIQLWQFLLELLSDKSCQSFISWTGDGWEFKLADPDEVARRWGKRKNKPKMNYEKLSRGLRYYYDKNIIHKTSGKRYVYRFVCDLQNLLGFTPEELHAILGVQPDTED
To be noted: protein: recombinant; tags: N-terminal GST; dsDNA, one strand shown. In short, it runs like this:
as §1

The next assay addresses T9, SPDEF (Homo sapiens, UniProt O95238 1-335).
T9 sequence: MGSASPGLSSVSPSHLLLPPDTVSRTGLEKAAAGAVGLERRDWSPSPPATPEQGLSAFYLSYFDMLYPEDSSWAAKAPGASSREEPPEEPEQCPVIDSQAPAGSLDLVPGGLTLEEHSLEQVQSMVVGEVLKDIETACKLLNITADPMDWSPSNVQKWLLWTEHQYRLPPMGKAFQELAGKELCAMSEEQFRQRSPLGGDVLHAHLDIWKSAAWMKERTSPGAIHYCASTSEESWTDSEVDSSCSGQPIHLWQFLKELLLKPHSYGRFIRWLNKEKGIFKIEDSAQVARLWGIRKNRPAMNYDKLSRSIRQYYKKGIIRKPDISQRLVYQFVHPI
To be noted: protein: recombinant; tags: N-terminal GST; dsDNA, one strand shown. The method, boiled down: as §1

For another assay, the target named is T10, ETV7 (Homo sapiens, UniProt Q9Y603 1-341).
T10 sequence: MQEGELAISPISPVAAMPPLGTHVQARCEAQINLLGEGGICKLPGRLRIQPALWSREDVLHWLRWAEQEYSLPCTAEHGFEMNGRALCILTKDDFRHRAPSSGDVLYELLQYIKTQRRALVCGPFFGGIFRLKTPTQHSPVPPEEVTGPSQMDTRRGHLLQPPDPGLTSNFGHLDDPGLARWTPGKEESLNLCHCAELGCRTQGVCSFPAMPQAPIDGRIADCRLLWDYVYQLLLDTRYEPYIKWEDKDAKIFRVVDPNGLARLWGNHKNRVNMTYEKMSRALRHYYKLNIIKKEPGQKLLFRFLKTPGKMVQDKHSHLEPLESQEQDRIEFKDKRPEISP
The settings on record: protein: recombinant; tags: N-terminal GST; dsDNA, one strand shown. In short, it runs like this:
as §1

The target of a further assay is T11, ELF5 (Homo sapiens, UniProt Q9UKW6-2 1-255).
T11 sequence: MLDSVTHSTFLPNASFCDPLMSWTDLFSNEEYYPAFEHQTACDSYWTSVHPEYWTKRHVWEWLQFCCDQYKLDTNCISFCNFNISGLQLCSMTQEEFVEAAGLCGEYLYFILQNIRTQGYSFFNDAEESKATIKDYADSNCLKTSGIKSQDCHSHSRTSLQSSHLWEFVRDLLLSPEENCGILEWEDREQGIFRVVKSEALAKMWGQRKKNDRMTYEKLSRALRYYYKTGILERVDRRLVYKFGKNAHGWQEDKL
The settings on record: protein: recombinant; tags: N-terminal GST; dsDNA, one strand shown. In short, it runs like this: as §1

The next assay concerns the target T12, ETV3 (Homo sapiens, UniProt P41162-2 1-143).
T12 sequence: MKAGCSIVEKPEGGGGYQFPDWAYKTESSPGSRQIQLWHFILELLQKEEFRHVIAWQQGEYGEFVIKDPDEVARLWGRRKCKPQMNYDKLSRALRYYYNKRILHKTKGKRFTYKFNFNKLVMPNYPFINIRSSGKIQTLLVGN
The settings on record: protein: recombinant; tags: N-terminal GST; dsDNA, one strand shown. In short, it runs like this:
as §1

The target in the next assay is ETV6 (Homo sapiens, UniProt P41212 1-452). To be noted: protein: recombinant; tags: N-terminal GST; dsDNA, one strand shown. In short, it runs like this: as §1
ETV6, sequence (P41212 whole entry): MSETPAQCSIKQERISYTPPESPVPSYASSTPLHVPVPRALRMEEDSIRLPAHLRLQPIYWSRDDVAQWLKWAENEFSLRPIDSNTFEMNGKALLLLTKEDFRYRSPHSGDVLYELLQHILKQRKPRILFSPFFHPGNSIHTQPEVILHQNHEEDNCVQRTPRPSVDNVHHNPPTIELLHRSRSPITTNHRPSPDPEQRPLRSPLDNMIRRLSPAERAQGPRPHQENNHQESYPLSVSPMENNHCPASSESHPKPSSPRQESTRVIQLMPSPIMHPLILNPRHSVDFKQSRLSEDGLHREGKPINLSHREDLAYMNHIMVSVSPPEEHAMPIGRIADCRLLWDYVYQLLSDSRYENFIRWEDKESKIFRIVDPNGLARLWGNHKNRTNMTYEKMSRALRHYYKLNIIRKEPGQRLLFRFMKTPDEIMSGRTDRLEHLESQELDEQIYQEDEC

ELF4, sequence (Q99607 whole entry): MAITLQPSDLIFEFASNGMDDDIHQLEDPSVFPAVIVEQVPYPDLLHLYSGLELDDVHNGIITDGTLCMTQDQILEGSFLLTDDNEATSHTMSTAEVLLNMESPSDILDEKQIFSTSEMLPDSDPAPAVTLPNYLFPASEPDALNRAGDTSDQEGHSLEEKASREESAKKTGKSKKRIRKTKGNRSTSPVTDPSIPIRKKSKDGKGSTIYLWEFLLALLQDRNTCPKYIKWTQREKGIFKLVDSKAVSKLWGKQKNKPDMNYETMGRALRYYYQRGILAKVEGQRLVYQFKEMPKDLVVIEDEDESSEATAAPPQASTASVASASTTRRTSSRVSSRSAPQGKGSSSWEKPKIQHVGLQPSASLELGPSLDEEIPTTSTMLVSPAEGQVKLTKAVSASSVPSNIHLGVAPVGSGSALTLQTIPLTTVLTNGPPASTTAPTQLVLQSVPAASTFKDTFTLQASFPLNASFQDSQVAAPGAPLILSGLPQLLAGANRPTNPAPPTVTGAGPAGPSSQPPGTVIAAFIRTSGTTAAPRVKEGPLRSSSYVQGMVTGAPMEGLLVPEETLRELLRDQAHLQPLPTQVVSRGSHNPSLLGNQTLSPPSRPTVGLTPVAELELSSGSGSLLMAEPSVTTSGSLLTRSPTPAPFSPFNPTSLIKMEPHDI
ETV5, sequence (P41161 whole entry): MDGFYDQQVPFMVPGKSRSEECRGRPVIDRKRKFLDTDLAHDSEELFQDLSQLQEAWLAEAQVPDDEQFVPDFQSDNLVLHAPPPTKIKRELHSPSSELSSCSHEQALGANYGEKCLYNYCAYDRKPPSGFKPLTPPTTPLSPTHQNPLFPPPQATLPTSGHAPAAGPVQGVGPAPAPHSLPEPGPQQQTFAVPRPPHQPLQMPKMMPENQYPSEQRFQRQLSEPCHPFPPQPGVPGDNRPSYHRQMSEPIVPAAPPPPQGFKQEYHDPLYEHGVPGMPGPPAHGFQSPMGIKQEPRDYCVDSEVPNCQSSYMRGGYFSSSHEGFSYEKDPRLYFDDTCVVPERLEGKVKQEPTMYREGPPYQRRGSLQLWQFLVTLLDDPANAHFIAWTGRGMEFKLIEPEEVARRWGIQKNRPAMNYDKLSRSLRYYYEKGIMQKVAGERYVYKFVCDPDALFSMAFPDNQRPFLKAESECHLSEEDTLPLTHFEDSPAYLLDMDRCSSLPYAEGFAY
ETV1, sequence (P50549 whole entry): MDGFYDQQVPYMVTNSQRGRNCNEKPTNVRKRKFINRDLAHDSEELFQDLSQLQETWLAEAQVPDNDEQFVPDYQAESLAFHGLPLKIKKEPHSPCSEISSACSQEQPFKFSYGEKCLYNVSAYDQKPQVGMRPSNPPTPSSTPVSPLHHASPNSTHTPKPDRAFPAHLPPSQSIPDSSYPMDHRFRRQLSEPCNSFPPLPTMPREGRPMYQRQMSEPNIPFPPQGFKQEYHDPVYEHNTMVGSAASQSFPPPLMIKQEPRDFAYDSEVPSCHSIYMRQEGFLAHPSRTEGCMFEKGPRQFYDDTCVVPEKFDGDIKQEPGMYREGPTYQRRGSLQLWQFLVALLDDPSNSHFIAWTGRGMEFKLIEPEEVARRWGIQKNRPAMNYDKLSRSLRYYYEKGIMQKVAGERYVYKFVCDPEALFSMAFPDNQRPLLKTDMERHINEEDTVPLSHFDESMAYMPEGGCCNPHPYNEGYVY
CRX, sequence (O43186 whole entry): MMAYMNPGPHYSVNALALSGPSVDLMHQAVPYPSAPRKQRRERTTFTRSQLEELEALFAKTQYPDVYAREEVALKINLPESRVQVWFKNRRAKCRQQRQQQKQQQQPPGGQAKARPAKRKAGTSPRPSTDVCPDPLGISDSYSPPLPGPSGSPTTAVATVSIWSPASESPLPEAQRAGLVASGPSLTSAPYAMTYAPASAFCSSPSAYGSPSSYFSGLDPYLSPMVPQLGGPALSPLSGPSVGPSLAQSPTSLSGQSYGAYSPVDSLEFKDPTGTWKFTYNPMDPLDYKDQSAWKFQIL

For the sequence CTTTTG, the binding signal is 1.3 fold enrichment (6-mer frequency, TF over GST control) in the assay with FEV; 1.38 fold enrichment (6-mer frequency, TF over GST control) in the assay with ETV5; 1.36 fold enrichment (6-mer frequency, TF over GST control) with HSF1; 1.36 fold enrichment (6-mer frequency, TF over GST control) with SPIC; 1.42 fold enrichment (6-mer frequency, TF over GST control) with ELF4; 1.35 fold enrichment (6-mer frequency, TF over GST control) with ELK4. The binding signal was 1.25 fold enrichment (6-mer frequency, TF over GST control) with ETV2; 1.39 fold enrichment (6-mer frequency, TF over GST control) with ELF3; 1.43 fold enrichment (6-mer frequency, TF over GST control) with CRX; 1.3 fold enrichment (6-mer frequency, TF over GST control) in the assay with ETV1; 1.62 fold enrichment (6-mer frequency, TF over GST control) in the assay with ERF; 1.31 fold enrichment (6-mer frequency, TF over GST control) in the assay with ETV3L. In addition, the binding signal was 1.45 fold enrichment (6-mer frequency, TF over GST control) with ETS2; 1.46 fold enrichment (6-mer frequency, TF over GST control) in the assay with SPDEF; 1.44 fold enrichment (6-mer frequency, TF over GST control) with ETV7; 1.28 fold enrichment (6-mer frequency, TF over GST control) with ELF5; 1.24 fold enrichment (6-mer frequency, TF over GST control) in the assay with ETV3; 1.46 fold enrichment (6-mer frequency, TF over GST control) in the assay with ETV6.
